p53 reactivation = qHTS assay for re-activators of p53 using a Luc reporter; H1299 p53-A138V BP100-luciferase reporter, luminescence, 24 h; Potency, µM (doses to about 92.2 µM), for the others: at the highest dose activity change, positive = activation, actives largely listed as activators; 320,000 compounds, 0.063% hits; AID 504706, 2011; also: % of control where 0% means no effect; nearly all actives have a fitted effect of over 45% in size
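H1299 (p53-null), stable ts p53-A138V + BP100-Luc; 1000 cells/well, Opti-MEM/10% FBS; cpd 4 pt, 1:5; 24 h, 37 deg C, 5% CO2; detection reagent 10 min RT; luminescence.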
SW480 rereplic = A quantitative high throughput screen for small molecules that induce DNA re-replication in SW480 colon adenocarcinoma cells; SW480 DNA re-replication, Hoechst DNA content imaging, 48 h; Potency, µM (series often up to 46.1 µM), without a hit: at the top dose re-replication activation, usual class: activators; 340,000 compounds, 1.8% hits; also: % of control where 0% means no effect; nearly all actives have a fitted effect of over 55% in size
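Readout is total intensity of Hoechst-stained nuclei, excited at 405 nm and collected at 500-530 nm. Compound treatment lasted 48 hr at 37 C in 5% CO2 before staining.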
AT treatment = qHTS Assay for Identifying a Potential Treatment of Ataxia-Telangiectasia; F2112 A-T fibroblasts, KAP-1 phosphorylation AlphaLISA; neocarzinostatin DNA damage 30 min before lysis; Potency, µM (titrated, usually from 57.5 µM), for inactives: at the highest dose activation, most hits filed as activators; 320,000 compounds, 0.19% hits; AID 485349, 2010; also: % of control where 0% means no effect; nearly all actives have a fitted effect of over 45% in size
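hTERT-immortalized A-T patient fibroblasts (F2112), 500 cells/well in OPTI-MEM, 1% FBS, got compounds for 60 min, then NCS for 30 min at 37C. Lysates were then assayed for phospho-KAP-1 by AlphaLISA (anti-pKAP1 donor, anti-KAP1 acceptor beads), 6 hr at 25C.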
ELG1 DNA repair = qHTS screen for small molecules that inhibit ELG1-dependent DNA repair in human embryonic kidney (HEK293T) cells expressing luciferase-tagged ELG1 | Potency, µM (series often up to 46.1 µM), without a hit: at the top dose activity change, negative = inhibition, most hits filed as inhibitors | AID 504467, 2011 | 330,000 compounds, 2.3% hits | HEK293T ELG1-luciferase reporter, luminescence, 16 h; DNA damage induced by 5-fluorouridine; also: % is scaled to controls: 0 for no effect and ±100 for the full control effect; nearly all actives have a fitted effect of over 55% in size
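In this reporter screen, reduction of luminescence relative to DMSO vehicle indicated activity. Compounds and 5-fluorouridine were added together to 2,000 cells per well, incubated for 16 hr at 37 °C, then developed with ONE-Glo.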
ELG1 genotoxic = qHTS screen for small molecules that induce genotoxicity in human embryonic kidney (HEK293T) cells expressing luciferase-tagged ELG1. Potency, µM (doses to about 46 µM), for inactives: top-dose activity change, positive = activation, usual class: activators. 330,000 compounds, 1.3% hits. HEK293T ELG1-luciferase reporter, luminescence, 16 h. AID 504466, 2011; also: % of control where 0% means no effect; nearly all actives have a fitted effect of over 60% in size
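HEK293T cells expressing luciferase-tagged ELG1 were exposed to compound or DMSO vehicle for 16 hr at 37 °C and 5% CO2. Luciferase activity was then measured with ONE-Glo after 30 min at room temperature.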
MCF10A rereplic = A quantitative high throughput screen for small molecules that induce DNA re-replication in MCF 10a normal breast cells; MCF 10A DNA re-replication, Hoechst nuclear intensity, 48 h; Potency, µM (top dose mostly 46.1 µM), inactives show top-dose activity, positive = re-replication, actives largely listed as activators; 350,000 compounds, 2.9% hits; AID 624296, 2012; also: % of control where 0% means no effect; nearly all actives have a fitted effect of over 50% in size
Numbers without * were called inactive; [ ] = dose if it differs, or a comment. The list is not random: actives were taken first. Their share in the collection is about 7.1%. Calls follow the shape of the dose curve; as a rule, active = well fitted curve in the direction sought with a large enough effect; inconclusive = small, poorly fitted or top-dose-only effect, or another doubt; inactive = no such curve, though single readings can be large; an effect the other way counts as inactive or inconclusive. Potency is read from the fitted curve at half-maximal effect.

How did COc1ccc(OCC(=O)Nc2ccc3c(c2)nc(CCn2ccccc2=O)n3C)cc1 do in these assays?
p53 reactivation: -4.0%; SW480 rereplic: 0.7%; AT treatment: 12.3%; ELG1 DNA repair: -4.3%; ELG1 genotoxic: -8.9%; MCF10A rereplic: -0.2%

What do the screens show for `O=C(N[C@@H]1CCC(=O)N(CC[C@H](Sc2ccc(Br)cc2)c2ccccc2)CC1)OCc1ccccc1`?
p53 reactivation: inconclusive; SW480 rereplic: 18.5%; AT treatment: 5.7%; ELG1 DNA repair: inconclusive; ELG1 genotoxic: -3.1%; MCF10A rereplic: inconclusive

Results for COc1ccc(NC(=O)CN(C)CC(=O)N2CCCCCC2)cc1 ?
p53 reactivation: -1.1%; SW480 rereplic: -4.3%; AT treatment: 6.1%; ELG1 DNA repair: 14.8%; ELG1 genotoxic: 0.5%; MCF10A rereplic: 3.6%

How did Cc1ccc(S(=O)(=O)N2CCCC2C(=O)NCc2ccncc2)cc1 (stereo unspecified) do in these assays?
p53 reactivation: -1.6%; SW480 rereplic: -2.6%; AT treatment: 13.5%; ELG1 DNA repair: inconclusive; ELG1 genotoxic: -8.6%; MCF10A rereplic: 8.7%

How did COc1ccc(C(=O)c2ccc(OC)cc2OC)cc1 do in these assays?
p53 reactivation: 1.2%; SW480 rereplic: inconclusive; AT treatment: 3.0%; ELG1 DNA repair: inconclusive; ELG1 genotoxic: -1.0%; MCF10A rereplic: 16.4µM*

Results for Cc1c(NC(=O)C(C)OC(=O)c2ccc([N+](=O)[O-])cc2Cl)c(=O)n(-c2ccccc2)n1C (stereo unspecified) ?
SW480 rereplic: inconclusive; MCF10A rereplic: -0.7%

How did O=C(COc1ccc(S(=O)(=O)N2CCOCC2)cc1Cl)NCCCn1ccnc1 do in these assays?
p53 reactivation: 6.7%; SW480 rereplic: 7.31µM*; AT treatment: -5.1%; ELG1 DNA repair: 4.2%; ELG1 genotoxic: 3.1%; MCF10A rereplic: inconclusive

How did C=CCn1c(=O)/c(=C/c2cc(OC)c(OC)c(OC)c2)s/c1=C(/C#N)c1nc2ccccc2n1C do in these assays?
p53 reactivation: -12.9%; SW480 rereplic: 4.3%; AT treatment: -5.4%; ELG1 DNA repair: 4.11µM*; ELG1 genotoxic: -8.5%; MCF10A rereplic: inconclusive

How did CCOC(=O)c1ccc2nc(Nc3nc4ccc(F)cc4s3)sc2c1 do in these assays?
p53 reactivation: inconclusive; SW480 rereplic: 1.5%; AT treatment: 0.3%; ELG1 DNA repair: inconclusive; ELG1 genotoxic: -10.1%; MCF10A rereplic: 10.3µM*

How did C/C(=N\Nc1nc(C)cc(-c2ccccc2)n1)c1ccc(F)cc1 do in these assays?
SW480 rereplic: 5.3%; AT treatment: 1.3%; ELG1 DNA repair: -5.7%; ELG1 genotoxic: -2.7%; MCF10A rereplic: 6.9%

Results for O=C(CC(=O)c1ccccc1)Nc1ccccn1 ?
p53 reactivation: inconclusive; SW480 rereplic: -5.9%; AT treatment: -0.6%; ELG1 DNA repair: inconclusive; ELG1 genotoxic: 14.6µM*; MCF10A rereplic: -1.8%

What do the screens show for `CCN(CC)C(=O)[C@H]1CC(CC(=O)NCC23CC4CC(CC(C4)C2)C3)C(=O)N2CCc3c([nH]c4ccccc34)[C@]12C` (stereo partly specified)?
p53 reactivation: -3.1%; SW480 rereplic: 23.1µM*; AT treatment: 9.1%; ELG1 DNA repair: inconclusive; ELG1 genotoxic: -5.3%; MCF10A rereplic: inconclusive

How did COc1cc2c(cc1OC)C(C(=O)NC(C)c1ccccc1)CC(=O)N2 (stereo unspecified) do in these assays?
p53 reactivation: -5.6%; SW480 rereplic: 1.9%; AT treatment: 4.0%; ELG1 DNA repair: -5.0%; ELG1 genotoxic: 0.6%; MCF10A rereplic: -0.4%

Results for Cc1cccc(NS(=O)(=O)c2ccc(OCC(=O)N3CCCC3)cc2)c1 ?
p53 reactivation: -10.0%; SW480 rereplic: 1.1%; AT treatment: 11.7%; ELG1 DNA repair: -10.7%; ELG1 genotoxic: -1.5%; MCF10A rereplic: -0.6%

What do the screens show for `CN(CC(=O)Nc1ccccc1C(F)(F)F)C(=O)C1CC1`?
p53 reactivation: -4.7%; SW480 rereplic: -2.0%; AT treatment: 0.8%; ELG1 DNA repair: 1.2%; ELG1 genotoxic: 3.4%; MCF10A rereplic: -1.2%

What do the screens show for `COc1ccc(-c2csc(NC(=O)Cc3ccccc3F)n2)cc1OC`?
p53 reactivation: 0.5%; SW480 rereplic: -2.9%; AT treatment: -0.8%; ELG1 DNA repair: 16.4µM*; ELG1 genotoxic: -24.4%; MCF10A rereplic: inconclusive

How did CC(=O)c1sc(N/N=C\c2ccc(Br)cc2)nc1C do in these assays?
p53 reactivation: inconclusive; SW480 rereplic: inconclusive; AT treatment: 10.7%; ELG1 DNA repair: inconclusive; ELG1 genotoxic: inconclusive; MCF10A rereplic: 18.4µM*

Results for Cc1csc(C(C)NC(=O)c2ccc(OC3CCN(CCc4ccccc4)CC3)cc2)n1 (stereo unspecified) ?
p53 reactivation: -8.0%; SW480 rereplic: inconclusive; AT treatment: -3.8%; ELG1 DNA repair: -0.2%; ELG1 genotoxic: 0.0%; MCF10A rereplic: -0.2%

Results for COc1ccc(C(=O)Nc2nc3cc4c(cc3s2)OCCO4)c(OC)c1 ?
p53 reactivation: 3.5%; SW480 rereplic: 15.8%; AT treatment: -11.5%; ELG1 DNA repair: inconclusive; ELG1 genotoxic: inconclusive; MCF10A rereplic: 4.11µM*

Results for O=C(c1cc(COc2ccc3ncccc3c2)on1)N1CCCCCC1 ?
p53 reactivation: 18.0%; SW480 rereplic: inconclusive; AT treatment: -1.6%; ELG1 DNA repair: inconclusive; ELG1 genotoxic: 6.1%; MCF10A rereplic: 9.3%

What do the screens show for `O[C@@H]1CN(C2CCCCC2)CC[C@H]1N1CCN(CCc2ccccc2)CC1`?
p53 reactivation: inconclusive; SW480 rereplic: -1.4%; AT treatment: 8.9%; ELG1 DNA repair: -4.0%; ELG1 genotoxic: -0.7%; MCF10A rereplic: 1.2%

Results for O=C(CNC(=S)N(Cc1ccccc1)Cc1ccccc1F)NCc1ccc(Cl)cc1 ?
p53 reactivation: 1.3%; SW480 rereplic: 17.5%; AT treatment: -0.4%; ELG1 DNA repair: 23.1µM*; ELG1 genotoxic: -6.7%; MCF10A rereplic: 23.1µM*

Results for Cc1cccc(N(CC(=O)NC(C)(C)C)C(=O)CCC(=O)Nc2ccccn2)c1 ?
SW480 rereplic: -0.7%; AT treatment: -7.8%; ELG1 DNA repair: -2.0%; ELG1 genotoxic: -2.4%; MCF10A rereplic: -2.2%

Screens as filed in PubChem BioAssay.
